In all, about 310,000 compounds went through this assay and about 14,000 (4.5%) showed an effect of 50% or more. The effect is printed as a negative number. The full list was thinned out, with strong results kept by preference.
Each compound was assayed against human ether-à-go-go-related gene (hERG) potassium channel (human, UniProt Q12809) (assay: primary screen, population patch clamp on CHO cells stably expressing hERG; higher = less effect of the substance).
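Further: peak tail current of the secondary pulse compared with the same well before compound.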

human ether-à-go-go-related gene (hERG) potassium channel, sequence (Q12809 whole entry, looked up): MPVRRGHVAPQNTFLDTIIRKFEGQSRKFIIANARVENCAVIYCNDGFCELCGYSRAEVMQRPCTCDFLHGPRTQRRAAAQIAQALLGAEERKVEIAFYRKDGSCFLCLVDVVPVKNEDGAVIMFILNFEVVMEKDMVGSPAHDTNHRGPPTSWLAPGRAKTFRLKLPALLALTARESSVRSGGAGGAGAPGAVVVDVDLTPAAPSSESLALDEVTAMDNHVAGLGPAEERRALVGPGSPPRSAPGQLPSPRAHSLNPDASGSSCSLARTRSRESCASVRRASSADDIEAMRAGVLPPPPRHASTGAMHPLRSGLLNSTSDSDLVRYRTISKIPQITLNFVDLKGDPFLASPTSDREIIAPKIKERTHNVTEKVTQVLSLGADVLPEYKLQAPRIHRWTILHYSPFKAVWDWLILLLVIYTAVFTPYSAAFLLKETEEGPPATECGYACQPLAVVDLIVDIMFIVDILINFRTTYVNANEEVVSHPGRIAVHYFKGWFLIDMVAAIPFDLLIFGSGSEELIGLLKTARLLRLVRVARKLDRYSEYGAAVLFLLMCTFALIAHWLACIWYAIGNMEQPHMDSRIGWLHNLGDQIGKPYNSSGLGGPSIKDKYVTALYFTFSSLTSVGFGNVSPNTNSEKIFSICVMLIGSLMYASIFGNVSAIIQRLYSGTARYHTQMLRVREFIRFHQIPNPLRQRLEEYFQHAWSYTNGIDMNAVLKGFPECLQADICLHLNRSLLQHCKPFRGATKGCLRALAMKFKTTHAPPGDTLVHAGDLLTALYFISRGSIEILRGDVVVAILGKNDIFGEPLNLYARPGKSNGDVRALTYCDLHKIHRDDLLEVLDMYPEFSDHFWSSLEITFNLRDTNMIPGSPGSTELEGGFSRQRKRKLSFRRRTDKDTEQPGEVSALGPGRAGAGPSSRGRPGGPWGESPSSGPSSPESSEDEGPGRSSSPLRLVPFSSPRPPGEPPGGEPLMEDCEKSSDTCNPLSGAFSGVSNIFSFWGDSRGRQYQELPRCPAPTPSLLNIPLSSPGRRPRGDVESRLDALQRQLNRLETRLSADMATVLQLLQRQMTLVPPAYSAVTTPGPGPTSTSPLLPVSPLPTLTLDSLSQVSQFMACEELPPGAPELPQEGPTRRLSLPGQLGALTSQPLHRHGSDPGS

Compound	hERG current change (%, negative = inhibition) at 10uM [%]
Cc1cc(NCCCN2CCOCC2)n2ncc(-c3ccc(Cl)cc3)c2n1	0.66
CCOC(=O)c1ccc(NC(=O)Cc2coc3cc4c(cc23)CCC4)cc1	5.55
O=C(Nc1ccc2c(c1)CCC2)C1CCN(c2c3c(nc4ncnn24)CCC3)CC1	-73.1
CCCNC(=O)c1nn2c(C(F)(F)F)cc(-c3ccccc3)nc2c1Cl	-4.1
C[C@@H]1CC[C@H]2C(=O)N3[C@@H](CC[C@@H](C)[C@@H]3c3ccc(Br)cc3)C(=O)N2[C@H]1c1ccc(Br)cc1	5.03
COc1ccc(S(=O)(=O)Nc2ccccc2C(N)=O)cc1OC	10.1
CCOc1ccc(CN(C)C(C)C(=O)NCCc2ccc(F)cc2)cc1 (stereo not drawn)	-71.5
CCOC(=O)c1ccc2cccc(C)n2c1=O	3.05
Cc1ccc(NC(=S)NC2CCCC2)cc1C	14.8
CCOC(=O)CSc1nc2ccccc2c(=O)n1Cc1ccco1	-18.1
Cl.O=C(c1ccccc1)C(CCC(CN1CCOCC1)C(=O)c1ccccc1)CN1CCOCC1 (stereo not drawn)	-7.92
CCOc1cc(NC(=O)CC(C)C)c(OCC)cc1NC(=O)CCn1nnc2ccccc21	10.1
CN(C)CCSc1nc(-c2ccccc2)nc2c1COC(C)(C)C2	-69.1
Fc1ccc(-n2cc(CNCCc3ccncc3)c(-c3ccccc3Cl)n2)cc1	-75.2
CCN(CC)CCCNC(=O)c1cc(-c2ccc3c(c2)OCO3)on1	-18.8
Cc1cc(C)[n+](Cc2ccccc2)cc1C(N)=O.[Cl-]	16.6
Cc1cc(OCCN2CCCC2)ccc1C(C)C	-22.5
CCCc1[nH]nc2c1C(Cc1ccccc1)C(C#N)=C(N)O2 (stereo not drawn)	0.432
COC(=O)C1=C(N)Oc2cc(C)n(Cc3ccncc3)c(=O)c2C1c1cccnc1 (stereo not drawn)	-14.8
CC(CNC(=O)CCc1nnc2ccc(N3CCC4(CC3)OCCO4)nn12)c1ccccc1 (stereo not drawn)	-0.296
CCc1ccc(-c2nc(CN3CCCC(C(=O)NCCc4ccc(OC)c(OC)c4)C3)c(C)o2)cc1 (stereo not drawn)	-50.5
COc1cccc(CC2(CO)CCN(Cc3cnc(-c4cccc(C)c4)nc3)CC2)c1	-19.9
O=C(CCn1cccn1)N1CCCC(N2CCN(c3cccc(C(F)(F)F)c3)CC2)C1 (stereo not drawn)	-53.6
O=C(O)COCC(=O)NCc1csc2ccccc12	2.75
CCOc1cc(/C=C/c2ccc3cccc([N+](=O)[O-])c3n2)ccc1OCC(=O)N(C)C	-33.4
Cc1ccc(C)c(OCCCN2CCc3ccccc3C2)c1.Cl	-49.4
CCc1ccccc1NC(=O)COC(=O)c1c(C)nsc1NC	-2.87
Cc1ccc(C(=O)NCCN2C3=NC[C@H](C(C)C)N3C[C@H]2Cc2ccc(O)cc2)cc1Br	-26.3
CCOP(=S)(OCC)C(O)CCCCCn1c(=O)c(F)cn(C2CCCO2)c1=O (stereo not drawn)	-2.13
O=C(c1ccco1)N1CCN(C(c2ccccc2Cl)c2nnnn2Cc2cccs2)CC1 (stereo not drawn)	-56.2

Source: PMC4336329 (PLoS ONE, 2015)
